From PubChem BioAssay (Tox21)
Inconclusive results are not listed. Calls of active or inactive are those of the source. Unless noted, calls come from the whole dose curve; as a rule, active = well fitted curve in the direction sought with a large enough effect in the repeat runs; inconclusive = weak or mixed curves; inactive = no such curve, though single readings can be large; an effect the other way counts as inactive or inconclusive.

Legend:
[1] = qHTS RealTime-Glo MT Cell Viability Assay in HEK293 cells - 0 hour (AID 1224880); note: top concentration of the series differs between compounds; nearly all actives have a fitted effect of over 45% in size
Procedure, shortened: (§1)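 Viable HEK293 cells reduce a cell-permeant prosubstrate; the product diffuses out and is consumed by NanoLuc in the medium to give light. Compounds went in after a 5 h incubation and plates were read over the treatment course.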

[2] = A CellTox Green Cytotoxicity Assay to monitor cytotoxicity in HEK293 cells - 32 hour (AID 1224881); note: nearly all actives have a fitted effect of over 40% in size
Procedure, shortened: (§2)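 Fluorescence intensity, read at 0, 8, 16, 24, 32 and 40 h of compound treatment, reflected dye binding to DNA of dead HEK293 cells; compounds (23 nL, DMSO) were added 5 h after plating cells with reagent.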

[3] = A CellTox Green Cytotoxicity Assay to monitor cytotoxicity in HepG2 cells - 0 hour (AID 1224882); note: nearly all actives have a fitted effect of over 35% in size
Procedure, shortened: (§3)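 Using 1536-well format, dye-containing HepG2 suspension was seeded, allowed 5 h at 37 C/5% CO2, dosed by pintool with compounds, positive and negative controls, and imaged for fluorescence across 40 h.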

[4] = A CellTox Green Cytotoxicity Assay to monitor cytotoxicity in HepG2 cells - 32 hour (AID 1224883); note: nearly all actives have a fitted effect of over 50% in size
Procedure, shortened: as §3

[5] = A CellTox Green Cytotoxicity Assay to monitor cytotoxicity in HEK293 cells - 8 hour (AID 1224884); note: nearly all actives have a fitted effect of over 35% in size
Procedure, shortened: as §2

[6] = qHTS RealTime-Glo MT Cell Viability Assay in HepG2 cells - 16 hour (AID 1224885); note: nearly all actives have a fitted effect of over 50% in size
Procedure, shortened: (§4)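 Real-time, nonlytic viability: 600 HepG2 cells/well mixed with NanoLuc enzyme plus prosubstrate; 5 h settle, compound (DMSO) added by pintool; luminescence monitored over 40 h at 37 C.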

[7] = qHTS RealTime-Glo MT Cell Viability Assay in HEK293 cells - 24 hour (AID 1224886); note: top concentration of the series differs between compounds; nearly all actives have a fitted effect of over 50% in size
Procedure, shortened: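 Cells + reagent dispensed (600 cells/well, HEK293) → 5 h at 37 C/5% CO2 → 23 nL compound in DMSO pinned → 40 h at 37 C → luminescence read at 0, 8, 16, 24, 32, 40 h.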

[8] = qHTS RealTime-Glo MT Cell Viability Assay in HEK293 cells - 8 hour (AID 1224887); note: top concentration of the series differs between compounds; nearly all actives have a fitted effect of over 50% in size
Procedure, shortened: as §1

[9] = A CellTox Green Cytotoxicity Assay to monitor cytotoxicity in HEK293 cells - 16 hour (AID 1224888); note: nearly all actives have a fitted effect of over 35% in size
Procedure, shortened: as §2

[10] = qHTS RealTime-Glo MT Cell Viability Assay in HepG2 cells - 0 hour (AID 1224889); note: nearly all actives have a fitted effect of over 50% in size
Procedure, shortened: as §4

[11] = A CellTox Green Cytotoxicity Assay to monitor cytotoxicity in HepG2 cells - 8 hour (AID 1224890); note: nearly all actives have a fitted effect of over 45% in size
Procedure, shortened: as §3

[12] = qHTS assay to identify small molecule antagonists of the estrogen receptor alpha (ER-alpha) signaling pathway using the BG1 cell line in the presence of 0.1 nM 17-beta-estradiol - cell viability counter screen (AID 1259241); note: nearly all actives have a fitted effect of over 40% in size
Procedure, shortened: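 The cell line endogenously expresses full-length ER-alpha and carries four EREs driving luciferase. Cells are cultured 5 days hormone-free, treated 22 hr with compounds and 0.1 nM estradiol, then viability is read by fluorescence.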

[13] = qHTS assay to identify small molecule antagonists of the androgen receptor (AR) signaling pathway using the MDA cell line in the presence of 0.5 nM R1881 - cell viability counter screen (AID 1259242); note: nearly all actives have a fitted effect of over 45% in size
Procedure, shortened: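 Viability of MDA-kb2 cells was multiplexed with the luciferase AR readout; after 16 hr with compounds and R1881 at 0.5 nM final, CellTiter-Fluor fluorescence was recorded.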

[14] = biological target: Androgen receptor (Homo sapiens) (UniProt P10275); assay: qHTS assay to identify small molecule antagonists of the androgen receptor (AR) signaling pathway using the MDA cell line in the presence of 0.5 nM R1881 (AID 1259243); note: nearly all actives have a fitted effect of over 50% in size
Sequence of Androgen receptor (Homo sapiens) (P10275 whole entry, looked up): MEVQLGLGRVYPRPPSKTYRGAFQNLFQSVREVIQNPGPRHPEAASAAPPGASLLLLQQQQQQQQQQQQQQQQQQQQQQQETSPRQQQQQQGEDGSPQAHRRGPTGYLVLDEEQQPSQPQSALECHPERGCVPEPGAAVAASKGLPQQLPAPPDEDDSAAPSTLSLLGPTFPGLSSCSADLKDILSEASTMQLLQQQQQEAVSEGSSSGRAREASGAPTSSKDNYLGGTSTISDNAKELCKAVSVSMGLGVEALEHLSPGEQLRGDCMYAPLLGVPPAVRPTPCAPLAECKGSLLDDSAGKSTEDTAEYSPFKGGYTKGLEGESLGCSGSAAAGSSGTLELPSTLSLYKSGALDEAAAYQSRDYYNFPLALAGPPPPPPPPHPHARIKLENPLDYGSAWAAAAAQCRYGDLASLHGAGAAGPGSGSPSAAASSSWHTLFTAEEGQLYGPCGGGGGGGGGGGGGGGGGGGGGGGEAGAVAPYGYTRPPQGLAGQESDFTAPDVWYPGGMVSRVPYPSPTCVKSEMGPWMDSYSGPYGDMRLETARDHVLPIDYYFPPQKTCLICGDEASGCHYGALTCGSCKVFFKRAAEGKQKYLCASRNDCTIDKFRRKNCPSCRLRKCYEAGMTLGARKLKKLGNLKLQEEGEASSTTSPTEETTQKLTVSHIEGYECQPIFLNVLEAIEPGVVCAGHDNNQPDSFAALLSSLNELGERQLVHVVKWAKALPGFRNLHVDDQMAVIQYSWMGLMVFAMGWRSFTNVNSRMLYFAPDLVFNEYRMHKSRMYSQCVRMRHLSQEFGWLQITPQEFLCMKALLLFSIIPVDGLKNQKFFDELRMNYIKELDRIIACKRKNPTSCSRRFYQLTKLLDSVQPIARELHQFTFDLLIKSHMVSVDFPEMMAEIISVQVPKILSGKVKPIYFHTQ
Procedure, shortened: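 Reporter cells cultured without CO2 receive test chemicals, then 0.5 nM R1881 final; after 16 hr at 37C, ONE-Glo is added and light output recorded.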

[15] = qHTS assay to identify small molecule phospholipidosis (PLD) inducers (AID 1259344; active = well fitted curve in the direction sought with a large enough effect; an effect the other way counts as inactive or inconclusive)
Procedure, shortened: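 HepG2 cells grown on collagen I take up LipidTOX Red while exposed to compound for 24 h; after fixation they are imaged at 20x and pit metrics are extracted.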

[16] = qHTS assay to identify small molecule HDAC inhibitors (AID 1259364);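 note: wild-type HCT-116 cells with endogenous class I/II HDAC activity; top concentration of the series differs between compounds; nearly all actives have a fitted effect of over 45% in size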
Procedure, shortened: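 Read-out: luminescence of HDAC-Glo I/II reagent, 30 min RT, reflecting class I/II deacetylase activity in whole HCT-116 cells pre-exposed 2 h to DMSO-dissolved compounds.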

[17] = qHTS assay to identify small molecule agonists of the sonic hedgehog signaling (Shh) pathway - cell viability counter screen (AID 1259366); note: nearly all actives have a fitted effect of over 50% in size
Procedure, shortened: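 Viability measured fluorometrically (CellTiter-Fluor, 1hr, 37C) in 3T3 Gli1-Luc reporter cells after 23hr compound exposure within a 24hr incubation at 37C/5% CO2.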

[18] = qHTS assay to identify small molecule antagonists of the sonic hedgehog signaling (Shh) pathway - cell viability counter screen (AID 1259367); note: nearly all actives have a fitted effect of over 55% in size
Procedure, shortened: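 After a 4 hr settling period, 3T3 Gli1-Luc cells were treated with DMSO-dissolved chemicals and conditioned medium, kept 24 hr at 37C in 5% CO2, and assayed for viability by CellTiter-Fluor fluorescence following 1 hr reagent incubation.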

[19] = biological target: Estrogen receptor (Homo sapiens) (UniProt P03372); assay: qHTS assay to identify small molecule antagonists of the estrogen receptor alpha (ER-alpha) signaling pathway using the BG1 cell line in the presence of 0.1 nM 17-beta-estradiol (AID 1259244); note: nearly all actives have a fitted effect of over 50% in size
Sequence of Estrogen receptor (Homo sapiens) (P03372 whole entry, looked up): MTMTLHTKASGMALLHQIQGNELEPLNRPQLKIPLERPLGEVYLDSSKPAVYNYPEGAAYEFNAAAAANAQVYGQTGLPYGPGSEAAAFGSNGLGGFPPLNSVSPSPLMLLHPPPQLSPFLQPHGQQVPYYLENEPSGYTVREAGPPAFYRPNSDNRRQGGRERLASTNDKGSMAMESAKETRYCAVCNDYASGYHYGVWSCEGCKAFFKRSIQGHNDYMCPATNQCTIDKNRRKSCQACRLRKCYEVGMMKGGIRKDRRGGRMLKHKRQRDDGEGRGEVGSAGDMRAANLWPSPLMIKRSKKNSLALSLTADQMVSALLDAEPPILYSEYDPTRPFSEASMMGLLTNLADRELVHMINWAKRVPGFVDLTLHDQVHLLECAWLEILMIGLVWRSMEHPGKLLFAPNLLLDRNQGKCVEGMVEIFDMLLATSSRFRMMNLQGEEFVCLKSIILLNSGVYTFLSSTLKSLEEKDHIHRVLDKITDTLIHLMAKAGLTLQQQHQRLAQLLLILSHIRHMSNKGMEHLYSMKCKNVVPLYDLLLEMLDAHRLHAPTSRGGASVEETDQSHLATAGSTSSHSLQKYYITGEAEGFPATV
Procedure, shortened: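 Estradiol at 0.1 nM (final) stimulates the endogenous ER-alpha of VM7Luc4E2 cells carrying an ERE-driven luciferase; compounds are co-incubated 22 h at 37C and luciferase output quantified by luminescence.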

[20] = qHTS assay to identify small molecule HDAC inhibitors - cell viability counter screen (AID 1259365)
Procedure, shortened: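 Viability readout: CellTiter-Glo luminescence. Wild-type HCT-116 cells, 2hr compound treatment following overnight attachment at 37 C.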

Measured: Potency

CC(C(=O)O)c1ccc2c(c1)Cc1cccnc1O2 (stereo not given)
not listed: [19] | [20]
inactive: all other assays above

CC(CCl)OC(C)CCl (stereo not given)
not listed: [14] | [15]
inactive: all other assays above

CCCCCC1CCC(=O)O1 (stereo not given)
not listed: [14] | [15] | [18] | [20]
inactive: all other assays above

O=C(O)c1cccc(C(=O)O)c1C(=O)O
not listed: [15] | [16]
inactive: all other assays above

C(/C=C/C=C/Nc1ccccc1)=Nc1ccccc1
not listed: [14] | [15] | [18]
inactive: all other assays above

Cc1ccccc1CCO
not listed: [14] | [15]
inactive: all other assays above

Cc1ccc(Cl)c(OCC(O)CNC(C)(C)C)c1 (stereo not given)
not listed: [14] | [15]
inactive: all other assays above

FC1(F)C(F)(F)C(F)(F)C2(F)C(F)(C1(F)F)C(F)(F)C(F)(F)C1(F)C(F)(F)C(F)(F)C(F)(F)C(F)(F)C12F (stereo not given)
not listed: [14] | [15] | [18] | [19] | [20]
inactive: all other assays above

C=Cc1ccc(C=C)cc1
not listed: [14] | [15] | [20]
inactive: all other assays above

O=C(O)COCC(=O)O
not listed: [14] | [15] | [19] | [20]
inactive: all other assays above

C=CC(O)CCCCC (stereo not given)
not listed: [14] | [15] | [19]
inactive: all other assays above

[O-][n+]1ccc(Cl)cc1
not listed: [14] | [15] | [19]
inactive: all other assays above

Cc1c(Nc2ncccc2C(=O)O)cccc1C(F)(F)F
not listed: [14] | [16] | [19]
inactive: all other assays above

CCc1c(C)[nH]c2c1C(=O)C(CN1CCOCC1)CC2 (stereo not given)
not listed: [14] | [16] | [19]
inactive: all other assays above

CCC(C)CCCC(C)(C)O (stereo not given)
not listed: [14] | [15] | [16] | [18] | [19]
inactive: all other assays above

C=C[Si](OCC)(OCC)OCC
not listed: [14] | [15] | [18] | [19]
inactive: all other assays above

CC(C)C/C=C(\C=O)c1ccccc1
not listed: [14] | [15] | [16] | [17] | [18]
inactive: all other assays above
